{"source": "the supplement of paper PMC9948646", "note": "Unmarked numbers belong to inactive results.", "data": [{"system": "gramicidin D channels in DC22:1PC lipid vesicles (bilayer-modifying potency)", "experiment": "initial Tl+ fluorescence quench rate relative to no-drug control (NormRate, gramicidin monomer-dimer shift) (ratio (fold of control)); higher = stronger bilayer-modifying effect (equilibrium shifted toward conducting dimers), active = 1.5 or more", "settings": "10 µM; lipid concentration 50 µM; temperature: 25 °C", "experimental": "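Stopped-flow fluorescence quench assay: ANTS-loaded DC22:1PC large unilamellar vesicles doped with gramicidin D (1:2000), 50 µM lipid, equilibrated 10 min with 10 µM drug (0.1% DMSO), mixed with Tl+ quench buffer at 25°C. Initial quench rate (Tl+ influx) was fitted with a modified stretched exponential and normalised to the no-drug control rate (NormRate); duplicates from two independent LUV preparations (triplicates for 7 drugs).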", "values": [{"compound": "COc1cccc(OCC(=O)c2ccc(Br)cc2)c1", "initial Tl+ fluorescence quench rate": 1.06}, {"compound": "CCOC(=O)c1c(NC(=O)c2c(F)c(F)c(F)c(F)c2F)sc(C(N)=O)c1C", "initial Tl+ fluorescence quench rate": 1.41}, {"compound": "c1ccc2c(c1)CN(CC1CC1)CC1(CCN(Cc3c[nH]c4cnccc34)CC1)O2", "initial Tl+ fluorescence quench rate": 1.06}, {"compound": "Cc1nn(C(=O)Nc2cccc(C(F)(F)F)c2)c(C)c1Sc1ncccn1", "initial Tl+ fluorescence quench rate": "2 (active)"}, {"compound": "CC1(C)Cc2c(c(N3CCOCC3)nc3snc(Br)c23)CO1", "initial Tl+ fluorescence quench rate": 1.26}, {"compound": "CC(=O)NC[C@H]1CN(c2ccc(-c3ccc(CNCc4cn[nH]n4)cc3)c(F)c2)C(=O)O1", "initial Tl+ fluorescence quench rate": 1.37}, {"compound": "CCN(CC)S(=O)(=O)c1ccc(C(=O)Nc2cc(C)nn2-c2nc(C)c(C)c(=O)[nH]2)cc1", "initial Tl+ fluorescence quench rate": "1.57 (active)"}, {"compound": "CN1CCN(S(=O)(=O)c2ccc(-c3ccc4c(Nc5ncc(Cl)cn5)ccnc4c3)cc2)CC1", "initial Tl+ fluorescence quench rate": "2.76 (active)"}, {"compound": "CN(C)CCNC(=O)N1CCCN(c2ncnc3cc(-c4ccccc4)sc23)CC1", "initial Tl+ fluorescence quench rate": 1.11}, {"compound": "CO[C@H]1/C=C/O[C@@]2(C)Oc3c(C)c(O)c4c(O)c(/c(=C/NN5CCN(C)CC5)c(O)c4c3C2=O)=N\\C(=O)/C(C)=C\\C=C/[C@H](C)[C@H](O)[C@@H](C)[C@@H](O)[C@@H](C)[C@H](OC(C)=O)[C@@H]1C", "initial Tl+ fluorescence quench rate": 1.34}, {"compound": "N#CCN(CCCCN1CCN(c2ccc(F)cc2)CC1)C(=O)OCc1ccccc1", "initial Tl+ fluorescence quench rate": 1.5}, {"compound": "CN1CCN(CCCOc2ncc(Nc3ncc(-c4ccc(C(F)(F)F)c(F)c4)nc3C(N)=O)cn2)CC1", "initial Tl+ fluorescence quench rate": "3.11 (active)"}, {"compound": "O=C(Nc1cccc(Cl)c1)c1cnc(N2CCN(c3ccncc3)CC2)c(Cl)c1", "initial Tl+ fluorescence quench rate": "3.74 (active)"}, {"compound": "C[C@H]1COC2(CCN(c3nc(=O)c4cc(C(F)(F)F)cc([N+](=O)[O-])c4s3)CC2)O1", "initial Tl+ fluorescence quench rate": 1.08}, {"compound": "NS(=O)(=O)c1cncc(-c2ccc3nccc(-c4cn[nH]c4)c3n2)c1", "initial Tl+ fluorescence quench rate": 1.18}, {"compound": "Nc1ncc(Br)cc1-c1nc2cc(Cl)cnc2[nH]1", "initial Tl+ fluorescence quench rate": 1.06}, {"compound": "NCC(=O)N1CCn2c(nc(-c3ccccc3)c2Nc2ccc3c(c2)OCO3)C1", "initial Tl+ fluorescence quench rate": 1.36}, {"compound": "CC(=O)NC[C@H]1CN(c2ccc(-c3ccc(CO)cc3)c(F)c2)C(=O)O1", "initial Tl+ fluorescence quench rate": 1.22}, {"compound": "COC(=O)c1c(NC(=O)c2cc3ccccc3oc2=O)sc2c1CCN(Cc1ccccc1)C2", "initial Tl+ fluorescence quench rate": 1.04}, {"compound": "Cc1nc(-c2cccc(NCc3ccccc3)c2)[nH]c1C", "initial Tl+ fluorescence quench rate": 1.24}, {"compound": "Clc1cccc(CO[C@H]2CCc3ccccc3[C@@H]2n2ccnn2)c1", "initial Tl+ fluorescence quench rate": 1.37}, {"compound": "CCCCN(CCCC)c1c(C#N)cc(S(=O)(=O)Nc2ccccc2)cc1C#N", "initial Tl+ fluorescence quench rate": 1.1}, {"compound": "Cc1ccc(Oc2ccc(NC(=O)CNc3ccccc3N3CCCC3=O)cc2)cc1", "initial Tl+ fluorescence quench rate": "4.66 (active)"}, {"compound": "CNC(=O)CNc1nc(-c2ccccn2)nc2scc(-c3ccccc3)c12", "initial Tl+ fluorescence quench rate": "5.21 (active)"}, {"compound": "COC(=O)Nc1nc2cc(C(=O)c3ccccc3)ccc2[nH]1", "initial Tl+ fluorescence quench rate": 1.04}, {"compound": "Cc1ccc2c(c1C)NC(=O)[C@@]21NN=C(c2ccccc2)S1", "initial Tl+ fluorescence quench rate": 1.38}, {"compound": "Nc1ncc(-c2cn[nH]c2)cc1-c1nc2cc(Cl)cnc2[nH]1", "initial Tl+ fluorescence quench rate": 1.08}, {"compound": "Clc1ccc(CN2CCN(C3=NCCN3)CC2)cc1Cl", "initial Tl+ fluorescence quench rate": 1.2}, {"compound": "CNCC[C@H](Oc1ccc(C(F)(F)F)cc1)c1ccccc1", "initial Tl+ fluorescence quench rate": 1.41}, {"compound": "FC(F)(F)c1ccc(N(c2cccnc2)C2CCN(c3ccc(C(F)(F)F)cn3)CC2)cc1", "initial Tl+ fluorescence quench rate": "1.56 (active)"}, {"compound": "O=C(NCCN1CCCC1)c1cc(NCCN2CCOCC2)nc2ccc(Cl)cc12", "initial Tl+ fluorescence quench rate": 1.15}, {"compound": "CCNC(=O)[C@H](C)Nc1nc(-c2cccnc2)nc2sc(C)c(C)c12", "initial Tl+ fluorescence quench rate": 1.08}, {"compound": "CS(=O)(=O)c1ccc(C(=O)N(C[C@H]2CCCO2)c2nc3ccccc3s2)cc1[N+](=O)[O-]", "initial Tl+ fluorescence quench rate": "2.09 (active)"}, {"compound": "O=C(C1CCN(c2cc(-n3cccc3)ncn2)CC1)N1CCc2ccccc2C1", "initial Tl+ fluorescence quench rate": 1.45}, {"compound": "Cc1cc(C(=O)Nc2ccc(-c3ccccc3)cc2)no1", "initial Tl+ fluorescence quench rate": 1.11}, {"compound": "Cc1ccc2cc([C@@H]3NC(=O)c4ccccc4N3)c(Cl)nc2c1", "initial Tl+ fluorescence quench rate": 1.08}, {"compound": "C[C@H]1CCCN(C(=O)[C@H](C)Nc2cc(Cl)ccc2N2CCOCC2)C1", "initial Tl+ fluorescence quench rate": 1.23}, {"compound": "Cn1c(=O)c2c(S(C)(=O)=O)snc2n(C)c1=O", "initial Tl+ fluorescence quench rate": 1.19}, {"compound": "COc1ccc(Nc2ccccc2NC(=O)c2ccc(O)nc2)cc1", "initial Tl+ fluorescence quench rate": 1.03}, {"compound": "O=C(NCc1ccco1)N1CCN(Cc2ccc(Cl)s2)CC1", "initial Tl+ fluorescence quench rate": 1.03}]}]}
